ELG1 genotoxic: inducers of genotoxicity in HEK293T ELG1-luciferase cells | Potency, µM (series often up to 46 µM), usual class: activators | HEK293T ELG1-luciferase reporter, luminescence, 16 h | 330,000 tested, 1.3% active; further: nearly all actives have a fitted effect of over 60% in size
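After overnight (16 hr) compound treatment at 37 °C, ELG1-luciferase HEK293T cells were lysed with ONE-Glo; luminescence quantified 30 min later at room temperature.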
Rab9 promoter act: Rab9 promoter activation; AID 485297; Huh7 Rab9 promoter-luciferase reporter, luminescence, 24 h; 320,000 tested, 2.8% active; Potency, µM (series often up to 9.22 µM), most hits filed as activators; further: nearly all actives have a fitted effect of over 60% in size
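Cell-based reporter: Huh7 stable for Rab9 promoter-driven luciferase, plated in reduced-serum medium with 10% FBS at 1500 cells/well, compound-treated 24 h at 37 °C, luminescence read after 10 min reagent.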
ELG1 repair inh: blocks ELG1-dependent DNA repair in HEK293T cells | HEK293T ELG1-luciferase reporter, luminescence, 16 h; DNA damage induced by 5-fluorouridine | Potency, µM (highest dose often 46.1 µM), usual class: inhibitors | 330,000 tested, 2.3% active | AID 504467; further: nearly all actives have a fitted effect of over 55% in size
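Luminescence from the luciferase reporter, measured 30 min after ONE-Glo reagent at room temperature, was the read-out. Beforehand, 2,000 cells per well were exposed for 16 hr at 37 °C to 5-fluorouridine together with compound or vehicle.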
FLuc modulator: firefly luciferase modulation, counter-screen for miR-21 project; 360,000 tested, 6.9% active; P08659; Potency, µM (series often up to 57.5 µM), actives largely listed as inhibitors; purified FLuc, Km substrates, luminescence inhibition; further: nearly all actives have a fitted effect of over 55% in size
Target sequence (P08659 whole entry, looked up): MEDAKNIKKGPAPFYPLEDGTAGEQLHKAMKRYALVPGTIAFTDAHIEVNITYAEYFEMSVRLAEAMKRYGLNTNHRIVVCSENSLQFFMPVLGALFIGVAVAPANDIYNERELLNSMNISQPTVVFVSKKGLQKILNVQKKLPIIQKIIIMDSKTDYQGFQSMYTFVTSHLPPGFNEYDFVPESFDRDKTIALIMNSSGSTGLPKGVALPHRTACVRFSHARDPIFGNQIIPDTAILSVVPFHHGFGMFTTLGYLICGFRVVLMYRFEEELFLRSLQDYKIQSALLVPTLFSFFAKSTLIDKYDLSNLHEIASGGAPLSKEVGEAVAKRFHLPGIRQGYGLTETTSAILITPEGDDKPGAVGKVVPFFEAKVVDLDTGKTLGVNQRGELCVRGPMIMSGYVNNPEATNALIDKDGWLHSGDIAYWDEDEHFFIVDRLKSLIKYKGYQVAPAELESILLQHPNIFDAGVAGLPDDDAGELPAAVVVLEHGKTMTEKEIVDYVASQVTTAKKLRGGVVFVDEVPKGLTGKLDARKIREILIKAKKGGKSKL
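Purified P. pyralis luciferase (10nM final) with 10uM D-luciferin and 10uM ATP (Km levels) in 50mM Tris acetate pH 7.5, 10mM Mg acetate, 0.01% Tween-20, 0.05% BSA; qHTS 6-point titration, ~60 µM downward; luminescence read.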
SMN2 splice up: increases expression of the SMN2 splice variant; AID 1458; 210,000 tested, 2.8% active; HEK293 SMN2-luciferase splicing reporter, luminescence, 30-36 h; Potency, µM (titrated, usually from 46.1 µM), hits mostly activators; further: nearly all actives have a fitted effect of over 55% in size
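qHTS luciferase splicing reporter: luminescence rises when SMN2 exon 7 is included in transfected HEK293 cells. Compound exposure lasted 30-36 h at 37C, with 4.5 mM final sodium butyrate as control, followed by a ONE-Glo read.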
NPC1 promoter act: activators of NPC1 promoter. Potency, µM (top dose mostly 9.22 µM), usual class: activators. Huh7 NPC1 promoter luciferase reporter, 24 h. 320,000 tested, 2.4% active; further: nearly all actives have a fitted effect of over 60% in size
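Compounds in DMSO were transferred onto Huh7 NPC1-luciferase reporter cells pre-incubated 2 h; after 24 h at 37 °C, Amplite reagent was dispensed and luminescence recorded 10 min later.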
A number is an active result; n = inactive; u = inconclusive; x = no result given; [ ] = dose if it differs, or a comment. A selection: hits, their analogues and other compounds. The true share with any hit is near 9.4%. The call rests on the fitted dose curve; in most records, active means well fitted curve in the direction sought with a large enough effect; inconclusive means small, poorly fitted or top-dose-only effect, or another doubt; inactive means no such curve, though single readings can be large; an effect the other way counts as inactive or inconclusive.

SMILES | ELG1 genotoxic | Rab9 promoter act | ELG1 repair inh | FLuc modulator | SMN2 splice up | NPC1 promoter act
COc1cccc(CSc2nc3n(n2)C(CC(C)C)C(C(=O)Nc2ccccc2C)=C(C)N3)c1 (centres undefined) | x | x | x | n | x | x
CCOC(=O)c1ccc(NC(=O)c2nn(C)cc2Br)cc1 | 20.6µM | u | u | 6.75µM | n | u
CCc1nnc(NC(=O)[C@@H](NC(=O)c2cc(OC)cc(OC)c2)C(C)C)s1 | n | n | n | n | n | n
O=C(CNC(=O)c1ccc(Br)cc1)c1ccccc1 | u | 2µM | u | 4.8µM | x | 2.8µM
CCn1cc2nc(SCC(=O)Nc3ccc(C)cc3)n(Cc3ccc(C)cc3)c(=O)c2n1 | x | x | x | n | x | x
O=C(N/N=C/c1ccco1)c1cc(C2CC2)[nH]n1 | u | u | u | 13µM | x | u
CCOC(=O)c1ccc(NC(=O)c2nn(C)c3c2COc2ccccc2-3)cc1 | x | x | x | n | x | x
COc1cc(-c2noc(-c3cc4cc(F)ccc4oc3=O)n2)cc(OC)c1OC | x | x | x | n | x | x
CC(C)(CC(=O)O)CC(=O)N1CCN(c2nc3ccc(Cl)cc3s2)CC1 | n | n | n | n | x | n
COc1cccc(NC(=O)CC(C)S(=O)(=O)c2ccc3c(c2)NC(=O)CO3)c1 (centres undefined) | x | x | x | n | x | x
CCOC(=O)Cc1nnc(-c2ccccc2)o1 | n | n | n | n | n | n
CC(OC(=O)c1cccnc1Cl)C(=O)Nc1ccc2c(c1)OCCO2 (centres undefined) | n | n | u | n | n | n
O=c1c2sc3ccccc3c2n(Cc2ccccc2)c(=O)n1CCc1ccccc1 | x | x | x | n | n | x
Cc1sc(NC(=S)NC(=O)C(C)(C)C)c(C(N)=O)c1C | u | u | u | 4.78µM | u | u
COc1ccc2oc(C(=O)NC3CCCCC3)c(C)c2c1 | 3.66µM | 3.16µM | u | 5.36µM | x | 3.16µM
CN(C)c1ccc(/C=N/NC(=O)CSc2ccccn2)cc1 | u | u | u | 12µM | x | n
O=S(=O)(N/N=C\c1ccc2c(c1)OCO2)c1ccccc1 | n | n | n | 21µM | x | n
O=C(Nc1nc2ccccc2s1)c1c(F)cccc1Cl | u | u | u | 24µM | x | u
Cc1c(C(=O)Nc2cccc([N+](=O)[O-])c2)cnn1-c1ccccc1 | u | 2.5µM | u | 9.5µM | x | 2.8µM
N=C(N)SCc1cccc(-c2nc3ccccc3c(=O)o2)c1 | x | x | x | x | n[9.22 µM] | x
COc1ccc2nc(NC(=O)c3ccc(NC(=O)C4CCCO4)cc3)sc2c1 (centres undefined) | n | n | u | 9.53µM | x | n
CCOC(=O)c1cc2c(C)n(-c3ccc(C)cc3)c(C)c2ccc1=O | n | u | u | 0.38µM | n | u
CC1Cc2ccccc2N1C(=O)COc1ccc2c(c1)OCO2 (centres undefined) | u | u | u | 17µM | u | 3.2µM
O=C1c2ccccc2NC(c2ccc3c(c2)OCCO3)N1c1ccc2c(c1)OCCO2 (centres undefined) | 2.06µM | 1.58µM | u | 10.7µM | 3.55µM | 1µM
CCNC(=S)SCCOc1ccccc1C | n | n | n | u | n | n
SMILES | ELG1 genotoxic | Rab9 promoter act | ELG1 repair inh | FLuc modulator | SMN2 splice up | NPC1 promoter act
Cc1ccc(-c2cn3c(=O)cc(C)[nH]c3n2)cc1 | u | 0.794µM | u | 0.849µM | 10µM | 1.58µM
CC1CCN(S(=O)(=O)c2ccc3c(ccn3CCC(=O)NCc3ccccc3F)c2)CC1 | x | x | x | n | x | x
Cc1ccc(OCc2cc(C(=O)NCC3COCCO3)no2)cc1C (centres undefined) | n | x | n | u | x | n
O=C(Nc1ccc(NC(=O)c2ccco2)nc1)c1ccccn1 | u | 0.71µM | u | 6µM | 14µM | 0.45µM
COc1ccc(-c2nc3sc(CCNC(=O)C(=O)Nc4ccc(C)c(F)c4)c(C)n3n2)cc1 | x | x | x | n | x | x
O=C(Cc1ccc(Br)cc1)N1CCc2ccccc2C1 | u | u | u | 17µM | x | u
CCCCSCCCNC(=O)CS(=O)Cc1nc(-c2cccc(C)c2)oc1C (centres undefined) | n | n | 16.4µM | n | n | n
O=C(N/N=C/c1cccc(Cl)c1)c1c(O)c2c([nH]c1=O)CCCC2 | u | 2.5µM | u | u | x | 2.8µM
CSc1ccccc1-c1nc(-c2ccncc2)no1 | u | u | u | u | x | 3.5µM
O=C(O)CCCN1C(=O)/C(=C\C(Cl)=C\c2ccccc2)SC1=S | n | n | n | 9.5µM | x | n
Cc1coc2cc3oc(=O)c(CCC(=O)N4CCCCC4)c(C)c3cc12 | x | x | x | n | n | x
NC(=O)COC(=O)c1cc(=O)[nH]c2ccccc12 | n | n | n | n | x | n
NCCCC(O)(P(=O)(O)O)P(=O)(O)O | x | x | x | x | n | x
Brc1ccc(-c2nc(-c3ccncc3)no2)o1 | 18µM | u | u | u | u | u
Cc1cc(C(=O)CSc2nc3ccccc3c(=O)[nH]2)c(C)n1CC1CCCO1 (centres undefined) | n | u | n | 13µM | n | n
Cc1cc(N2CCCC2)ccc1/C=C1\NC(=S)N(C)C1=O | n | 3.2µM | u | 13µM | x | u
COc1ccc(CCNc2nc(N3CCOCC3)nc(N3CCOCC3)n2)cc1OC | n | n | u | n | n | n
O=C(NCCc1csc(-c2ccccc2)n1)c1ccc(Br)o1 | n | n | n | n | n | n
C=CCN=C1SCC(=O)N1S(=O)(=O)c1ccc(C)cc1 | n | n | n | n | n | n
Nc1c(-c2ccccc2)c(CSc2nc3ccccc3[nH]2)nn1-c1cccc(Cl)c1 | n | n | 2.9µM | n | n | n
COc1cccc(C(=O)COC(=O)c2cc(-c3cccs3)nc3ccccc23)c1 | x | x | x | n | n | x
COC(=O)c1ccc(CN(Cc2ccc(OC)c(OC)c2)S(=O)(=O)c2ccc(F)c(C(=O)Nc3cc(C)ccc3C)c2)cc1 | x | x | x | n | x | x
COc1ccc(Nc2nc(N3CCOCC3)nc(N3CCOCC3)n2)cc1 | n | n | u | n | x | n
CCS(=O)(=O)Nc1cccc(C2=NN(C(=O)c3ccco3)C(c3ccco3)C2)c1 (centres undefined) | n | n | n | n | x | n
CCOc1ccc(CCNC(=O)c2nn(C)c3c2CSc2ccccc2-3)cc1 | x | x | x | n | x | x
CC1Sc2ccc(C(=O)Nc3ncccc3O)cc2NC1=O (centres undefined) | u | 0.89µM | u | 7.6µM | x | 1.3µM
Nn1c(SCC(=O)Nc2nnc(-c3ccccc3)o2)nnc1C1CC1 | n | n | n | 8.5µM | x | n
CCOCCc1nn2c(=O)cc(COC(=O)c3ccc(NC(=O)C(C)(C)C)cc3)nc2s1 | x | x | x | n | x | x
CCN(CC)S(=O)(=O)c1ccc2c(c1)C(=NO)c1cc(S(=O)(=O)N(CC)CC)ccc1-2 | n | n | 7.3µM | n | n | n
Cc1nc2ccc(NS(=O)(=O)c3ccc(F)c(F)c3)cc2s1 | n | n | n | n | x | n
